Experimental data from PubChem BioAssay (NCI).
The panel holds about 83,000 compounds, 20% with a hit somewhere; the sample as a whole holds those more often.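 Percent growth is the endpoint: 0 to 100 indicates growth inhibition (40 means 60% inhibition), 0 means no net growth, and negative values indicate cell death.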 Unmarked numbers belong to inactive results. Activity calls are given as the source filed them.

Tested on: EKVX NSCLC
Experiment: NCI-60 one-dose screen, 48 h (100 = growth as untreated, 0 = no growth, -100 = all killed)
Conditions: 10 µM unless noted
Description: Growth inhibition of the EKVX human Non-Small Cell Lung tumor cell line is measured as a screen for anti-cancer activity. Cells are grown in 96 well plates and exposed to the test compound for 48 hours. Compounds are tested at a single concentration, which is 10^-5 M for most compounds. The reported endpoint is percent growth (GI% or GIPRCNT), where numbers from 0 - 100% represent growth inhibition, and numbers from -100% - 0 represent cell death. For example, a value of 40 represents 60% growth inhibition. A value of 0 means no net growth occurred over the course of the experiment. A value of -40 indicates 40% of cells at the beginning of the experiment died by the end of the experiment. A value of -100 means all cells are dead at the end of the experiment.
NCI-60 Human Tumor Cell Lines Screen was performed using the standard one-dose NCI protocol, which is described in more detail at https://dtp.cancer.gov/discovery_development/nci-60/default.htm.
Compounds with GIPRCNT values below 10 were considered active. Activity score was based on GIPRCNT using the following formula: […]
Score is 0 for GIPRCNT values of 100 or above, 50 for GIPRCNT values of 0, and 100 for GIPRCNT values of -100.

Compound | growth
Cn1c2ccccc2c2c3c(c4c5ccccc5[nH]c4c21)C(=O)N(N)C3=O | 77.3%
Cc1cc(N/N=C/c2nc(-c3ccc(Cl)cc3)oc2C)c2cc(Br)ccc2n1 | 86.4%
Cn1c2c(Cl)c(Cl)ccc2c2ccn3c(=O)c4ccccc4nc3c21 | 80.8%
COc1ccc(S(=O)(=O)NCCNc2nccc(-c3c(-c4cccc(N)c4)nc4sccn34)n2)cc1 | 95.4%
OC(c1cc(-c2ccccc2)nc2ccc(Cl)cc12)C1CCCCN1 (stereo not given) | 63%
COc1ccc(Cl)cc1Nc1nc(C(F)(F)F)ccc1C(=O)N/N=C/c1cccnc1 | 48.5%
NCCN1CCN(c2nccc(-c3ccc4ccccc4c3)n2)CC1 | 75.6%
O=C([C@@H](COCc1ccccc1)N1C(=O)[C@@H](N2C(=O)OC[C@@H]2c2ccccc2)[C@H]1/C=C/c1ccccc1)N1CCC(CCN2CCCCC2)CC1 | 93.1%
CN1C2CCC1/C(=C\c1ccc(Cl)cc1)C1=C2[C@@H](c2ccc(Cl)cc2)C(C#N)=C(N)O1 (stereo not given in full) | 75.7%
C[C@@]1(N2C(=O)OC[C@@H]2c2ccccc2)C(=O)N([C@H](CC(=O)N2CCC(N3CCCCC3)CC2)C(=O)NCc2cccc(C(F)(F)F)c2)[C@@H]1/C=C/c1ccccc1 | 71.7%
COc1cc(/C=N/N(C)C)ccc1O | 105%
CCCCCCCCCCCCCCCC(=O)OCC1OC(n2cnc3c(=S)nc(N)[nH]c32)C(OC(=O)CCCCCCCCCCCCCCC)C1OC(=O)CCCCCCCCCCCCCCC (stereo not given) | 48.6%
CCOC(=O)C(Cc1cc(I)c(O)c(I)c1)NC(=O)c1ccccc1 (stereo not given) | 101%
OCC1C2C=CC(C2)C1CO (stereo not given) | 102%
C=C1CCC2C3(C)COC(c4cccc(Cl)c4)OC3CCC2(C)C1/C=C/C1=CCOC1=O (stereo not given) | 35.2%
O=C1c2cc3c(cc2-c2c1c1cc(Cl)c(Cl)cc1c(=O)n2C[C@H](O)CO)OCO3 | 14.2%
O=C(O)c1ccc2c(c1Sc1ccccc1)C(=O)c1ccccc1C2=O | 36.1%
COc1ccc(-n2c(C)nc3c(c(C)nn3-c3ccccc3)c2=O)cc1 | 32%
NS(=O)(=O)N(c1cc(C(F)(F)F)cc(C(F)(F)F)c1)C1CCN(Cc2ccc(F)cc2)CC1 | 72.2%
O=C(CN1CCN(c2cc3c(cc2F)c(=O)c(C(=O)N/N=C/c2ccccc2)cn3C2CC2)CC1)N/N=C\c1ccccc1 | 66.6%

Compound | growth
COc1ccc(-c2nn(-c3ccccc3)cc2/C=C2\SC(=O)NC2=O)cc1 | 85.2%
COc1cnc2c(c1)C(=O)c1c-2n(CCCBr)c(=O)c2cc([N+](=O)[O-])ccc12 | 34.2%
O=C(O)c1ccc(=O)[nH]n1 | 116%
Cc1ccc(-c2nc(/C=N/Nc3cc(C)nc4ccc(Cl)cc34)c(C)o2)cc1 | -41.2% (active)
CCOC(=S)SCc1ccc(Cl)cc1 | 83.8%
CN(C)CCOc1ccc(-c2nc3ccc(-c4nc5ccc(N6CCN(C)CC6)cc5[nH]4)cc3[nH]2)cc1 | 83.6%
C=C1CCC2C3(C)COC(C)(C)OC3CCC2(C)C1C/C=C1/C(=O)OCC1OC(C)=O (stereo not given) | 53.5%
Nc1c(C(=O)Nc2cccc3c2OCCO3)sc2nc3c(cc12)C(=O)CCC3 | 24.7%
CCCCOc1ccc(NC(=O)n2nc(NC(C)=O)c3cc(NC(C)=O)ccc32)cc1 | 68.7%
CC/C=C\C[C@H](F)C/C=C1/C(=O)C=C[C@@H]1C/C=C\CCCC(=O)O | 75.1%
CCOC(=O)c1c2c(n3ccc(NC(=O)CCN4CCOCC4)cc13)C(=O)c1ncccc1C2=O | 60.4%
O=C(/C=C\c1cccc([N+](=O)[O-])c1)c1ccccc1 | 96.9%
CCCCN(CC)CCCCCCCCCCN1CCCc2cc(OC)ccc21 | 34.5%
C(=N\Nc1ccccn1)/c1ccccn1 | 25.8%
Cc1ccc2c(c1)C(=O)/C(=C/c1ccc(OCC(=O)c3ccccc3)cc1)O2 | 90.2%
Cc1ccccc1CCO | 105%
CC(C)CC(CC1=CCC2CC1C2(C)C)C1=C(O)C(C)(C)C(=O)C(C)(C)C1=O (stereo not given) | 20%
COc1ccc(C/C(C)=C(\c2ccc(OCCN3CCCCCC3)cc2)c2ccc(OC(=O)C3CCCCC3)cc2)cc1 | 83.5%
CNCc1cccc2c1OCCOCCOCCN(C)S(=O)(=O)c1ccc(cc1)-c1cnc(N)c(n1)C(=O)N2 | 43.6%
CC(C)[C@@H]1CC[C@]2(C(=O)NCCCCN=C(N)N)CC[C@]3(C)[C@H](CC[C@@H]4[C@@]5(C)CCC(=O)C(C)(C)[C@@H]5CC[C@]43C)[C@@H]12 | 81.5%
